# Experimental data reported in ChEMBL document CHEMBL5308541, “MAIP: An Open-Source Tool to Enrich High-Throughput Screening Output and Identify Novel, Druglike Molecules with Antimalarial Activity” (ACS Med Chem Lett, 2023).
# Out of some 4,800 compounds screened, about 410 (8.5%) showed an effect of 50% or more. The sample as a whole holds a higher share of strong results than the screen did.
# Test system: Plasmodium falciparum
# Experiment: Confirmatory screen in NF54 pLDH assay, in single point, at 2uM, 72h
# Assay type: functional, Erythrocyte
# Conditions: timepoint 72 hour
row,Structure (SMILES),% Inhibition [%]
1,Fc1ccc(N2CC[C@H](CN3CCC(c4c[nH]c5ccccc45)(c4c[nH]c5ccccc45)CC3)C2)cc1,102
2,CN1C2CCC1CC(OC(=O)C1CCC(C(=O)OC3CC4CCC(C3)N4C)(c3ccccc3)c3ccccc31)C2 (stereo unspecified),63
3,CN1CCC(N(C)c2ccccc2CNC[C@@H](O)c2cccc(Cl)c2)CC1,17
4,O[C@@H](CNCc1ccc2c(c1)CCO2)c1ccc(F)c(F)c1,74
5,CC(C)(C)c1ccc(CNC[C@H](O)c2ccc(F)cc2F)cc1,91
6,CN1CCN(c2ccc(C(F)(F)F)cc2NCc2cnc[nH]2)CC1,92
7,COc1ccc(CCNCc2ccc3[nH]cnc3c2)c(Cl)c1,48
8,CCN(C(C)=O)c1nc(CN2CC=C(c3c[nH]c4cc(F)ccc34)CC2)cs1,20
9,CN(C)CC12CNCC1CN(c1ccnc3cc(Cl)ccc13)C2 (stereo unspecified),97
10,Oc1ccc(C2=CCN(Cc3cccc4[nH]ccc34)CC2)cc1,38
11,CCCOc1cncc(-c2ccc3c(c2)CNCC3)c1,8
